Most compounds without a hit are left out; they make up all but 19% or so of the library.
SARS PLpro yeast – blocks SARS-CoV papain-like protease in a yeast assay. S. cerevisiae expressing SARS-CoV PLpro, growth rescue. Potency, µM (top dose mostly 32.9 µM), usual class: activators. 0.19% of 330,000 active. AID 485353; calls by dose curve; further: nearly all actives have a fitted effect of over 55% in size
Pf growth 48h – P. falciparum growth inhibition at 48 hours (one generation) | P. falciparum luciferase growth in erythrocytes, 48 h | Potency, µM (titrated, usually from 28.7 µM), most hits filed as inhibitors | 5.9% of 310,000 active | AID 504832
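Growth was read as firefly luciferase luminescence after a 48 h, 37 C, 5% CO2 exposure of compounds to reporter-bearing P. falciparum cultures (0.1% parasitemia, 2% hematocrit final) in Albumax-supplemented RPMI 1640.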
Cycloheximide cs – affects cycloheximide protein synthesis inhibition readout, counter-screen; cell reporter, cycloheximide protein synthesis inhibition counterscreen; max response, %; 12% of 300,000 active; AID 2314; in the data active means max response mostly above about 13%, no sharp cut-off; inactive means mostly below about 14%; further: read at 38.3 µM for the half of the compounds with a filed dose
Pf growth 96h – P. falciparum growth inhibition at 96 hours. 6.9% of 320,000 active. P. falciparum luciferase reporter growth, 96 h. Potency, µM (highest dose often 28.7 µM), hits mostly inhibitors
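Erythrocytes infected with luciferase-expressing P. falciparum were dispensed at 2% hematocrit and 0.05% parasitemia (final), then incubated with compounds 96 hours at 37 C in 5% CO2. Luminescence after detection reagent addition reported growth.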
Shiga inhibitor – inhibitors of Shiga toxin in Vero cells. Vero cells, Shiga toxin protein synthesis inhibition reporter. inhibition, % at 38.7 µM. 9.2% of 290,000 active; in the data active means inhibition mostly above about 28%, no sharp cut-off; inactive means mostly below about 43%
AMA1 RON2 block – disrupts binding of P. falciparum AMA1 to RON2 | 0.2% of 360,000 active | Potency, µM (top dose mostly 58.2 µM), hits mostly inhibitors | AlphaScreen AMA1-biotinylated RON2 peptide binding; further: nearly all actives have a fitted effect of over 45% in size
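AMA1 (3D7) with his tag at 25 nM final met compounds first, then biotinylated RON2 peptide at 25 nM; detection used donor plus acceptor beads, 10 µg/mL apiece, read by AlphaScreen after 30 min at room temperature.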
Of the large screens only hits and unclear results are named; the others gave an inactive call. Unless noted, the call rests on the fitted dose curve; in most records, active means well fitted curve in the direction sought with a large enough effect; inconclusive means small, poorly fitted or top-dose-only effect, or another doubt; inactive means no such curve, though single readings can be large; an effect the other way counts as inactive or inconclusive.

COC(=O)c1sc(S(=O)(=O)N2CCCCC2C)c(C(=O)OC)c1C (centres undefined)	Pf growth 48h inconclusive, Pf growth 96h inconclusive (no result: Cycloheximide cs, Shiga inhibitor)
Fc1ccc(C2=CCN(C(c3cccs3)c3nnnn3CCc3ccccc3)CC2)cc1 (centres undefined)	none (no result: Pf growth 96h)
CCn1c(SCC(=O)NCCc2ccc(F)cc2)nnc1-c1cccs1	none
CC1(C)CC(=O)c2cnc(NCc3ccco3)nc2C1	Cycloheximide cs 14.0
COc1ccc(C(CCNCc2ccc(OC)c(OC)c2)c2ccc(F)cc2)cc1 (centres undefined)	Pf growth 48h 9.28µM, Pf growth 96h inconclusive
Cc1c([N+](=O)[O-])cc(C(=O)Nc2ccc(Cc3ccncc3)cc2)cc1[N+](=O)[O-]	Pf growth 48h 13µM
Cc1ccc(S(=O)(=O)N2CCC(C(=O)Nc3ccccc3N3CCCC3)CC2)c(C)c1	Pf growth 48h 9.3µM, Pf growth 96h inconclusive (no result: Cycloheximide cs, Shiga inhibitor)
O=C(N/N=C/c1cc(Cl)ccc1O)c1ccncc1	Pf growth 48h 2.3µM, Pf growth 96h inconclusive
CCCNc1ncnc2nc[nH]c12	none
O=C(Nc1ccncc1)c1cc(F)cc(F)c1	Pf growth 48h inconclusive, Pf growth 96h 2.9µM
OC(c1ccccc1)c1ncc(-c2cccc(F)c2)[nH]1 (centres undefined)	none (no result: SARS PLpro yeast, Pf growth 48h, Cycloheximide cs, Pf growth 96h, Shiga inhibitor)
CC1CCC(NC(=O)CCS(=O)(=O)c2ccc3c(c2)CCN3C(=O)C2CC2)CC1 (centres undefined)	none
CCCCCNc1nc(NCCCO)c(C#N)c2c1CN(C)CC2	Pf growth 96h 12µM (no result: Pf growth 48h)
Cc1cc(N2CCOCC2)nc2ccc(Cl)cc12	Cycloheximide cs 41, Shiga inhibitor 62
CCOC(=O)c1c(NC(=O)CSc2nnc(-c3c[nH]c4ccccc34)n2C)sc2c1CCCC2	Pf growth 48h inconclusive, Pf growth 96h inconclusive
CC(=O)c1cccc(NC(=O)N2CCCC2C(=O)Nc2ccc3c(c2)OCCO3)c1 (centres undefined)	Cycloheximide cs 13.5, Shiga inhibitor 87.2
COc1cc(/C=N/NC(=O)c2cccc(NC(=O)c3ccccc3)c2)ccc1O	Shiga inhibitor 33
Fc1ccc(-n2ncc3c(SCc4cccnc4)ncnc32)cc1	Cycloheximide cs 20.3
CN(CCOc1ccccc1)CC(=O)Nc1ccc(S(=O)(=O)N2CCCC2)cc1	Pf growth 96h inconclusive
Nc1cccc(-c2nc3ccccc3s2)c1	Cycloheximide cs 31, Shiga inhibitor 69 (no result: Pf growth 48h)
CCc1sc(C(=O)Nc2ncccc2O)cc1C	Cycloheximide cs 36.4, Shiga inhibitor 45.6
S=C(NN=Cc1ccccn1)N(Cc1ccccn1)Cc1ccccn1	none (no result: SARS PLpro yeast, Pf growth 48h, Cycloheximide cs, Pf growth 96h, Shiga inhibitor)
Nc1c(Cl)ncnc1NCc1cccnc1	none
O=C(Nc1ccccc1N1CCCCC1)c1ncoc1-c1cccc(F)c1	Pf growth 48h inconclusive, Pf growth 96h inconclusive
O=C(Oc1c(CN2CCOCC2)cc(Cl)c2cccnc12)c1ccc(F)cc1	Pf growth 48h 4.65µM, Cycloheximide cs 30.1
CC(=O)c1c(C)[nH]c(C(=O)OCC(=O)Nc2cccc(S(=O)(=O)N3CCCC3)c2)c1C	Pf growth 48h 5.9µM, Pf growth 96h 0.83µM
CCc1ccc(NC(=O)CSc2nc3cc(C(=O)OC)ccc3c(=O)n2Cc2ccco2)cc1	none
CCCCNC(=O)C(NC(=O)c1cccnc1)C(=O)c1ccccc1 (centres undefined)	none (no result: SARS PLpro yeast, Pf growth 48h, Cycloheximide cs, Pf growth 96h, Shiga inhibitor)
COC(=O)c1ccc(OCc2nn[nH]n2)cc1	none
CC(=O)Nc1ccc(SCC(=O)c2cc(C)ccc2C)cc1	none
Cc1ccc(NC(=O)/C=C/c2ccco2)nc1	Cycloheximide cs 34, Shiga inhibitor 78
COc1cc(C(CCN2CCCC2)c2c(OC)cc(OC)c3ccc(=O)oc23)cc(OC)c1OC (centres undefined)	Pf growth 48h inconclusive, Pf growth 96h 10.4µM
O=C(Nc1cccc2cccnc12)OCc1ccccc1	Cycloheximide cs 30.4 (no result: SARS PLpro yeast, Pf growth 48h, Pf growth 96h, AMA1 RON2 block)
O=C1CN(S(=O)(=O)c2ccc([N+](=O)[O-])cc2)CC(=O)N1	Pf growth 96h 11.7µM
COc1cc(Cl)cc(/C=N/NC(N)=O)c1O	none
Cc1ccc(CNc2cccnc2)cc1	Cycloheximide cs 43, Shiga inhibitor 38
O=C(CSc1n[nH]c(=O)n1Cc1ccco1)c1ccc2c(c1)OCCO2	Cycloheximide cs 40, Shiga inhibitor 88
CN=c1scc(-c2ccc(F)cc2)n1/N=C/c1ccc(O)c(O)c1	Pf growth 96h inconclusive
Cc1nc(NC(=O)c2cccnc2Cl)sc1C	none (no result: SARS PLpro yeast, Pf growth 48h, Cycloheximide cs, Pf growth 96h, Shiga inhibitor)
O=C(COC(=O)C1=COCCO1)Nc1ccc(F)cc1	none (no result: Cycloheximide cs, Shiga inhibitor)
CCCCCCCCCCCC	none (no result: SARS PLpro yeast, Pf growth 48h, Pf growth 96h, AMA1 RON2 block)
CCOc1ccc(NC2=CC(=O)CCC2)cc1	none
Cc1cccc(-n2cnc(C(=O)O)c2)n1	none
O=C(NC(Cc1ccccc1)C(=O)O)C1CCN(S(=O)(=O)c2ccccc2C(F)(F)F)CC1 (centres undefined)	none
COc1ccc(-n2c(=O)[nH]c3ccccc3c2=O)c(OC)c1	none (no result: Pf growth 96h)
Cc1cccc(NC(=O)c2cnn(-c3ccccc3)c2C)c1C	Cycloheximide cs 27, Shiga inhibitor 41
CC(C)(C)C(=O)COC(=O)CNC(=O)c1ccc(Oc2ccccc2)cc1	none (no result: Pf growth 48h)
C#CCn1c(O)c(N=NC(=O)CNC(=O)c2cccnc2)c2ccccc21	none
Cc1ccc(NC(=O)c2cc(C)no2)cc1	Cycloheximide cs 59, Shiga inhibitor 80
Cc1ccc(C(=O)Nc2onc(C)c2C#N)cc1	Cycloheximide cs 12
CCOc1ccc(CCNC(=O)CCC(=O)N2CCOc3ccccc32)cc1OCC	none
COc1cc(-c2cc(NC=O)c3ncc(-c4cccc(C(=O)N(C)C)c4)n3c2)cc(OC)c1OC	none (no result: SARS PLpro yeast, Pf growth 48h, Cycloheximide cs, Pf growth 96h, Shiga inhibitor)
CCOc1ccc(Nc2nc3ccccc3c(=O)s2)cc1	none
CSc1ccccc1C(=O)NC1CCSc2ccccc21 (centres undefined)	none
COc1ccc(Br)c2oc(S)cc(=O)c12	none
O=C1c2ccccc2C(c2nnnn2-c2ccc3c(c2)OCCO3)N1Cc1cccs1 (centres undefined)	none (no result: SARS PLpro yeast, Pf growth 48h, Cycloheximide cs, Pf growth 96h, Shiga inhibitor)
Cc1ccc2c(c1)C1CN(C)CCC1N2S(=O)(=O)c1ccc(C(C)C)cc1 (centres undefined)	Pf growth 48h 4.7µM, Pf growth 96h 7.4µM (no result: Cycloheximide cs, Shiga inhibitor)
CCc1sc(C(=O)Nc2ncccc2C)cc1C	Cycloheximide cs 41.5
CCC(C)(C)NC(=O)C(c1cccn1C)N(C(=O)Cn1nnc2ccccc21)c1ccc(OC)cc1 (centres undefined)	Pf growth 48h 12µM

Bioassay records deposited in PubChem by National Center for Advancing Translational Sciences (NCATS).
